PubChem BioAssay AID504941 (Broad Institute, 2011)
Among all 1,200 compounds or so, about 170 (14%) were called active. The rule behind the calls is not given here. The list is a sample of the results. Potency and affinity values are given separately.

Experiment: E. coli Tat export inhibitors, dose response, cherry-pick, set 2, plate reader (AID 504941)
Conditions: E. coli Tat transport reporter; series mostly up to 38 µM

outcome, inactive:
CC(C)C(C(=O)NC1CCCC1)N(CC1CCCO1)C(=O)CNS(=O)(=O)c1ccccc1 (stereo unspecified)
CCOc1nc(Nc2ccc(OC)c(Cl)c2)nc(OCC)n1
Cc1ccc(C)c(N2CCN(c3ccc4cc(S(=O)(=O)N5CCCCC5)ccc4n3)CC2)c1
O=C(CCCc1nc2ccccc2s1)NC1CCOC1=O (stereo unspecified)
Cc1ccc(S(=O)(=O)Nc2ccnc(-c3cccnc3)n2)cc1
Clc1ccccc1-c1ccc2ncnc(NCc3cccnc3)c2c1
CC1CC(OC(=O)C(O)c2ccccc2)CC(C)(C)N1C (stereo unspecified)
CC1CCN(CC[C@H]2CCCN2S(=O)(=O)c2cccc(O)c2)CC1
CC1CCN(C(=O)c2ccc(S(=O)(=O)N3CCCC3)cc2)CC1
COc1ccc(/C=C/C(=O)OCc2cc(=O)n3c(n2)sc2ccccc23)cc1
CCN1CCN(C(=O)C(NS(=O)(=O)c2ccc3nc(C)sc3c2)C(C)C)CC1 (stereo unspecified)
O=C(CCNC(=O)c1ccc([N+](=O)[O-])cc1)Nc1cccc(S(=O)(=O)N2CCCCCC2)c1
O=C(NCCc1ccccc1)c1ccc2c(c1)OCCCO2
O=C(CN1CCN(c2ccc(O)cc2)CC1)Nc1ccc2c(c1)OCCO2
Cc1cc(Cl)c(S(=O)(=O)NC(C(=O)O)C(C)C)cc1OCC(=O)NC1CCCCC1 (stereo unspecified)
C[C@@H]1CN(c2c(F)c(F)c3c(=O)c(C(=O)O)cn(C4CC4)c3c2F)C[C@H](C)N1
Nc1nc(=O)n(C2CC(O)C(CO)O2)cc1F (stereo unspecified)
CCNC(=S)NCCN1CCOCC1
CCCc1cc(=O)[nH]c2nnc(SCC(=O)Nc3ccc4c(c3)OCCO4)n12
O=C(Nc1ccc2c(c1)OCCO2)c1ccc(Cl)c(S(=O)(=O)N2CCCCC2)c1
C=CCN(CC=C)S(=O)(=O)c1ccc(NC(=S)NC(=O)C2CC2)cc1
COc1ccc(-c2cc(C(=O)Oc3ccc([N+](=O)[O-])cc3)c3ccccc3n2)cc1
COc1ccc(-c2cc(C)no2)cc1S(=O)(=O)NCCCN1CCCCCC1
CCOc1ccc2[nH]c(C)c(CN3CCCCC3)c(=O)c2c1
Cc1cc(-n2c(C)cc(C(=O)COc3cccnc3[N+](=O)[O-])c2C)no1
O=C(N1CCCC1)C12CC3CC(C1)CC(C(=O)N1CCCC1)(C3)C2
C/C(=N\NC(=O)c1cccc(O)c1)c1cccc(NC(=O)c2ccc(F)cc2)c1
COc1cc(C(=O)NCCOC(=O)c2cccc(N(C)C)c2)cc(OC)c1OC
Cc1cc(C)cc(-n2c(C)cc(/C=C3\C(=N)N4N=C(CC(C)C)SC4=NC3=O)c2C)c1
COc1ccc(NS(=O)(=O)c2ccc(NC(=O)Cc3cccs3)cc2)cc1
O=S(=O)(N1CCCCC1)N1CCN(c2ccccc2F)CC1
CCOC(=O)C(C(=O)Nc1ccc(C)cc1)C1CCCCC1 (stereo unspecified)
Cc1ccccc1NC1=NC(=S)N(c2ccccc2)C12CCOC(C)(C)C2 (stereo unspecified)
CC(CN1CCOCC1)(NS(=O)(=O)c1ccccc1)c1ccccc1 (stereo unspecified)
CC(C)OC(=O)c1c(NC(=O)c2ccco2)sc2c1CCCC2
CCOC(=O)CC(=O)Nc1ccccc1C(=O)O
O=C(O)CCC(=O)Nc1sc2c(c1C(=O)Nc1cccc3ccccc13)CCCCC2
CCCCNC(=O)CCCn1c(=O)[nH]c2ccc(Br)cc2c1=O
O=C1OCc2ccc(NC(=O)C3CC3)cc21
OCCN1CCN(C(=S)Nc2ccc(Oc3ccccc3)cc2)CC1
Cc1ccc(CC(=O)NCCS(=O)c2ccc(Cl)cc2)cc1 (stereo unspecified)
Cc1ccc(CS(=O)(=O)CCC(=O)NCCCN2CCCC2)cc1
O=C(CN1C(=O)NC2(CCCCC2)C1=O)NCc1cccs1
COCn1c(-c2cccc(Br)c2)nc2ccccc21
CSc1ccccc1OCc1cc(C(=O)N(C)Cc2c(C)n[nH]c2C)no1
COc1cc(Cl)ccc1OCc1cc(C(=O)NCC(C)(C)N2CCOCC2)no1
O=C(CSc1nnc(-c2cccnc2)o1)Nc1ccc(Cl)cc1
NS(=O)(=O)c1ccc(NC(=O)CSc2nnc(-c3ccc(O)cc3)o2)cc1
CC(=O)N1Cc2cc([N+](=O)[O-])ccc2Oc2ccccc21
CC(=O)NC(Cc1cnc[nH]1)C(=O)O (stereo unspecified)
CCCN(C(=O)Cn1c(C(F)(F)F)nc2ccccc21)C1CCS(=O)(=O)C1 (stereo unspecified)
O=C(NCc1ccccc1)c1ccc(Br)o1
O=C(NCc1ccccc1)c1ccc(F)c(F)c1
Cc1ccc(OCCNC(=O)c2cc(-n3cnnc3)ccc2Cl)cc1C
C[C@@H]1O[C@@H](Oc2c(-c3ccc(O)c(O)c3)oc3cc(O)cc(O)c3c2=O)[C@H](O)[C@H](O)[C@H]1O
COc1ccc(Cl)cc1NC(=S)NCc1cccnc1
CC(C)N1CCc2c(sc(NC(=O)c3ccc(S(=O)(=O)N4CCc5ccccc54)cc3)c2C(N)=O)C1
CC(NC(=O)c1ccc([N+](=O)[O-])o1)C12CC3CC(CC(C3)C1)C2 (stereo unspecified)
COc1ccccc1N1CCN(C(=O)c2cc3c(=O)n4ccccc4nc3s2)CC1
Cc1ccc(NC(=O)CSc2nccn2C)cc1F
CCCNC(=O)c1cc(C)no1
COc1ccc(S(=O)(=O)N2CCC(C(=O)NCc3cccnc3)CC2)cc1OC
COc1ccc(NC(=O)Cn2ncc(Cl)c(Cl)c2=O)cc1S(=O)(=O)N1CCOCC1
O=c1[nH]c2ccc(S(=O)(=O)N3CCCCC3)cc2s1
CN(C)C(=S)Nc1ccc2ccccc2c1
O=C(Cn1cc(C(F)(F)F)ccc1=O)OCC(=O)c1ccc[nH]1
COc1ccc(/C(C)=N/NC(=O)CNC(=O)c2ccncc2)c(OC)c1
Cc1c(Cl)cccc1NC(=O)C1NC(=O)CC1c1ccccc1 (stereo unspecified)
COC(=O)CSc1ccc(C#N)c(SCC(=O)OC)c1
CCC1Oc2nc(SC)nnc2-c2ccccc2N1C(=O)c1ccccc1 (stereo unspecified)
CCC(CC)C(=O)Nc1nnc(S(=O)(=O)N2CCCCCC2)s1
CCOC(=O)c1cc(C)sc1NC(=O)C(c1ccccc1)c1ccccc1
CCOc1ccc(NC(=O)CN2C(=O)/C(=C3\SC(=S)N(C4CCS(=O)(=O)C4)C3=O)c3ccccc32)cc1 (stereo unspecified)
Cc1cc(C)c(NS(=O)(=O)c2ccc3c(c2)NC(=O)CCS3)c(C)c1
O=C(COC(=O)/C=C/c1ccc(F)cc1)Nc1nnc(-c2ccccc2)o1
Cc1cc(C(=O)CSc2nnc(-c3ccc4c(c3)OCO4)o2)c(C)n1-c1ccc(F)cc1
O=C(Cn1cc([N+](=O)[O-])cn1)N1CCN(c2ccccc2)CC1
COC(=O)C1C(O)C(C)C(O)C(C)(O)/C=C\C=C(/C)C(=O)Nc2c(C)c(OC(C)=O)c3c(c2O)C(=O)C(C)=C2OCOC(=C23)/C(C)=C/C(C)(O)C(O)C(C)C1O (stereo unspecified)
COc1ccc(S(=O)(=O)N2CCC(C(=O)N3CCN(C)CC3)CC2)cc1Cl
COc1ccc(OC)c(S(=O)(=O)N2CCC(C(=O)NC3CC3)CC2)c1
CCOc1ccc(NC(=O)CNC(=O)Cc2ccccc2)cc1
COC(=O)c1ccc(CNC(=O)C2CCC(=O)N(Cc3ccccn3)C2)cc1 (stereo unspecified)
CNC1=CC(=O)CC(c2ccccc2)C1 (stereo unspecified)
CCCCCn1c(CNC(=O)c2cccs2)nc2ccccc21
O=C(Nc1c2c(nn1-c1ccccc1)CS(=O)(=O)C2)c1cccs1
O=C(COC(=O)c1cccc(S(=O)(=O)N2CCc3ccccc32)c1)Nc1ncc(C(F)(F)F)cc1Cl
Cc1cccnc1NC(=O)c1cccc(S(=O)(=O)N2CCCc3ccccc32)c1
Cc1nc(NC(=O)/C=C/c2ccccc2)sc1C(=O)N(C)C
CC(NC(=O)CSc1nc2sc3c(c2c(=O)n1-c1ccccc1)CCCC3)c1ccccc1 (stereo unspecified)
CCn1c(C)cc(/C=C2/NC(=O)N(Cc3ccccc3F)C2=O)c1C
O=C(COc1ccc2c3c(c(=O)oc2c1)CCCC3)NCC(O)c1ccccc1 (stereo unspecified)
O=C(COc1ccc2c3c(c(=O)oc2c1)CCCC3)NCCCn1ccnc1
c1ccc(-n2c(SCC3CCCCO3)nnc2-c2cccs2)cc1 (stereo unspecified)
Cc1noc(C)c1COc1ccccc1C(=O)NC1CCC(C)CC1 (stereo unspecified)
CCN(CC)CC(=O)N(CC(=O)Nc1c(C)cc(C)cc1C)C1CCCCC1
O=[N+]([O-])c1ccc(O)c(/C=N/Nc2nc3ccccc3[nH]2)c1
O=c1oc(-c2ccccc2)nc2sc3c(c12)CCCC3
O=C(O)CCCc1nc(-c2ccc(Cl)cc2)no1
COc1ccc(OCc2nnc(SCC(=O)N3C(C)CCCC3C)o2)cc1 (stereo unspecified)
c1ccc(C2NCCc3ccccc32)cc1 (stereo unspecified)
Nc1nnc(-c2cn(-c3ccccc3)nc2-c2ccc(Cl)cc2)o1
CSc1ncccc1C(=O)OCC(=O)N(C)c1c(N)n(Cc2ccccc2)c(=O)[nH]c1=O
O=C(COC(=O)C12CC3CC(CC(Br)(C3)C1)C2)Nc1cccnc1Cl
O=C(OCC(=O)N1CCCC1=O)c1cccc(S(=O)(=O)N2CCOCC2)c1
COc1ccc(NC(=O)CC2(CC(=O)O)CCCC2)cn1
O=C(Nc1nc2c(s1)CCCC2)c1cccc(S(=O)(=O)N2CCCc3ccccc32)c1
